The supplement of paper PMC11732987, “Enantioselective OTUD7B fragment discovery through chemoproteomics screening and high-throughput optimisation” (Communications Chemistry, 2025)

How the values were obtained:
Assay in all cases: log2 ratio of Biotin-Ahx-Ub-VS probe labelling (fragment/DMSO); higher = less target engagement (more negative = stronger competition), active = hit call of the paper (q ≤ 0.05, log2 ratio ≤ -1)
Details in all cases: compound concentration: 200 uM; treatment time: 3 h
[1] = molecular target: T1, USP19 (UniProt O94966)
T1 sequence (whole entry): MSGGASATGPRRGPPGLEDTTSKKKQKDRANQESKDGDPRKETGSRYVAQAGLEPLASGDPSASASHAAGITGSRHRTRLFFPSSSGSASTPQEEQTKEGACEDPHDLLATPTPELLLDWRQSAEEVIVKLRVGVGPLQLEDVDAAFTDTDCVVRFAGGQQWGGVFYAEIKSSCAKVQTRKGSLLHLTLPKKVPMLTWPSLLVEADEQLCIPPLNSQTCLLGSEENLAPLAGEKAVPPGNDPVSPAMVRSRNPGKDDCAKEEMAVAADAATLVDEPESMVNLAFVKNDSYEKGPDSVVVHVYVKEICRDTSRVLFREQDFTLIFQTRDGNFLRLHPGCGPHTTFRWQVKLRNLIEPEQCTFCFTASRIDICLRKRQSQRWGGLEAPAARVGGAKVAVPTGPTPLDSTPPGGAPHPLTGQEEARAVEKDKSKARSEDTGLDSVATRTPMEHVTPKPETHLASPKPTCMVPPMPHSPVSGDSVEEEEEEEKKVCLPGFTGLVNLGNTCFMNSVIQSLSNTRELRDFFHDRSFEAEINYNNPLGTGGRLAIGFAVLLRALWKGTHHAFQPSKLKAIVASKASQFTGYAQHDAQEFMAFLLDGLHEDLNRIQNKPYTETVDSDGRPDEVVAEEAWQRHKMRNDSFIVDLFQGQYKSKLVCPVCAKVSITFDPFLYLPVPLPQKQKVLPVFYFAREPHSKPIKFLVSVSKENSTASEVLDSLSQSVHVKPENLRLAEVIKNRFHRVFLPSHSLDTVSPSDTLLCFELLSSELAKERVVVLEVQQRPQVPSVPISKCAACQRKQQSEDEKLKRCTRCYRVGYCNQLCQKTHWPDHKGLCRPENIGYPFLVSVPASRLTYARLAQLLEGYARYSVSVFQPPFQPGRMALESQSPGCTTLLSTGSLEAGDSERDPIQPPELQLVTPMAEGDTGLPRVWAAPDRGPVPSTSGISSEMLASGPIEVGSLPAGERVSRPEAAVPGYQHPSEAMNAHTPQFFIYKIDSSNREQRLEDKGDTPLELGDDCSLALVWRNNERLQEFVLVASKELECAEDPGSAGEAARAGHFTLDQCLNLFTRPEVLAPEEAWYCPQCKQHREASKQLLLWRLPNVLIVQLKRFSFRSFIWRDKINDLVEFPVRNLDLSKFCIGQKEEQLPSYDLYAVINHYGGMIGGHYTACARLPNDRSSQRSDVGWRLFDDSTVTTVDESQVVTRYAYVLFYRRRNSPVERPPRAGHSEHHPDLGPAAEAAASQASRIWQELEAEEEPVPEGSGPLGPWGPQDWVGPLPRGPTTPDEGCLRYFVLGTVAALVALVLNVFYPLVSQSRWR
Outline: (§1)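 HEK293T lysate, 495 µg per sample in Tris/CHAPS/IGEPAL buffer with protease inhibitors, was treated in triplicate with fragment at 200 µM or vehicle for 3 h and then with Biotin-Ahx-Ub-VS at 0.5 µM final for 1 h. Labelled DUBs were NeutrAvidin-enriched, digested with LysC and trypsin, and run by diaPASEF LC-MS/MS. Spectronaut label-free quantities were global-median-normalised, and values are average log2 fragment/vehicle ratios by unpaired t-test on proteins with ≥2 unique peptides.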

[2] = molecular target: USP24 (UniProt Q9UPU5)
Outline: as §1

[3] = molecular target: T2, USP25 (UniProt Q9UHP3)
T2 sequence (whole entry): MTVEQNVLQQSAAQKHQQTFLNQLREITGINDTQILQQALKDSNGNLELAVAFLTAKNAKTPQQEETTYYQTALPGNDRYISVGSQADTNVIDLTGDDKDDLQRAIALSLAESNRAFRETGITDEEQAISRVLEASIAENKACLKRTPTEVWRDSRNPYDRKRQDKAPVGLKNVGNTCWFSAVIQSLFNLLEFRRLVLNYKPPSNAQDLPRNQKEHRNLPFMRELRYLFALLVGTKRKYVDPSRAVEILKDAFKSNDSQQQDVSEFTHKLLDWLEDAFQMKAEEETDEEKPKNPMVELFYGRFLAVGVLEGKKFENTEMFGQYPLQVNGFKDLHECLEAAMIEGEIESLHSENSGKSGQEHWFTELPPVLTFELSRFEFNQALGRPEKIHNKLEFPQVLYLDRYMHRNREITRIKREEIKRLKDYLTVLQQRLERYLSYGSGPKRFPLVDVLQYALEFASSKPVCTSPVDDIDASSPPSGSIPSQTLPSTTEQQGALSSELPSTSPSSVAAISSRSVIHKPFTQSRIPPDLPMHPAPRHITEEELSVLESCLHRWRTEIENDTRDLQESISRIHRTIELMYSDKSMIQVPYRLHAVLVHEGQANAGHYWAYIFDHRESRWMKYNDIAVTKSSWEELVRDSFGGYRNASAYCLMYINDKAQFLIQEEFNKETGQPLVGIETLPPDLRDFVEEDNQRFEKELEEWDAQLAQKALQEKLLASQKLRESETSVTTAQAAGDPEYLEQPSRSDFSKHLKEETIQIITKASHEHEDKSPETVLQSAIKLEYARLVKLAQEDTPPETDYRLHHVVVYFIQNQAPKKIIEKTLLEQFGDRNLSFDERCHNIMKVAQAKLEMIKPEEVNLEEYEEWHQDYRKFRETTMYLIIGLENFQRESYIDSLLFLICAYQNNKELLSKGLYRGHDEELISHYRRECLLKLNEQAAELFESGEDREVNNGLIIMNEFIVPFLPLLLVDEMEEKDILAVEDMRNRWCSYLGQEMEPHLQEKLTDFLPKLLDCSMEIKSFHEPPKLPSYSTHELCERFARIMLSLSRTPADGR
Outline: as §1

[4] = molecular target: T3, USP28 (UniProt Q96RU2)
T3 sequence (whole entry): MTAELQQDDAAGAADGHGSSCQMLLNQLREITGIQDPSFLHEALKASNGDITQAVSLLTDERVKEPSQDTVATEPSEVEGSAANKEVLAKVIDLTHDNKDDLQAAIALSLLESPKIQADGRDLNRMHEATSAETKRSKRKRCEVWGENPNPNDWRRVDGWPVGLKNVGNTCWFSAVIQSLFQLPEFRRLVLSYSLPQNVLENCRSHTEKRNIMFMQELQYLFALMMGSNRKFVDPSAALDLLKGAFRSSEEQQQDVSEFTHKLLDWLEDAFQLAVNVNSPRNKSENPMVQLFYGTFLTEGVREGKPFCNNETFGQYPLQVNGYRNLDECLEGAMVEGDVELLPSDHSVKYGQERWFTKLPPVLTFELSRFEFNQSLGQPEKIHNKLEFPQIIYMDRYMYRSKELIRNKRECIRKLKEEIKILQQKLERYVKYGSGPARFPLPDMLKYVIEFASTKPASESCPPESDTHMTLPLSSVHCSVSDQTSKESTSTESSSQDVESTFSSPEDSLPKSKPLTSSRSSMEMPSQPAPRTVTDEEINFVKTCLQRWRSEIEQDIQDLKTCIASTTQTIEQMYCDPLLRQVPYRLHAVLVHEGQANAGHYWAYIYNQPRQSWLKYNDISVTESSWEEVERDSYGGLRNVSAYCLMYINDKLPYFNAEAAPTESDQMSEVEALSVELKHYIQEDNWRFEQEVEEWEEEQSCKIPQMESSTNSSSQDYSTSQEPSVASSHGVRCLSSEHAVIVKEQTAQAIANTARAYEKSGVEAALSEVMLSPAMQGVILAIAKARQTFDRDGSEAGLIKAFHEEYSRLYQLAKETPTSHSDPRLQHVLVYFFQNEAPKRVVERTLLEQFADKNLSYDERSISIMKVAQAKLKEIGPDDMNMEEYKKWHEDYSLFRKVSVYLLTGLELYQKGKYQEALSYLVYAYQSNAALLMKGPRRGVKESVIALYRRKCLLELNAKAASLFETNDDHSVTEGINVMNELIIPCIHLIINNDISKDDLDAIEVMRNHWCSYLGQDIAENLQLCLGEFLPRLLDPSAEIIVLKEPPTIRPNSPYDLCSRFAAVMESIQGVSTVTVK
Outline: as §1

Measured: log2 ratio of Biotin-Ahx-Ub-VS probe labelling

Sequence of USP24 (Q9UPU5 whole entry): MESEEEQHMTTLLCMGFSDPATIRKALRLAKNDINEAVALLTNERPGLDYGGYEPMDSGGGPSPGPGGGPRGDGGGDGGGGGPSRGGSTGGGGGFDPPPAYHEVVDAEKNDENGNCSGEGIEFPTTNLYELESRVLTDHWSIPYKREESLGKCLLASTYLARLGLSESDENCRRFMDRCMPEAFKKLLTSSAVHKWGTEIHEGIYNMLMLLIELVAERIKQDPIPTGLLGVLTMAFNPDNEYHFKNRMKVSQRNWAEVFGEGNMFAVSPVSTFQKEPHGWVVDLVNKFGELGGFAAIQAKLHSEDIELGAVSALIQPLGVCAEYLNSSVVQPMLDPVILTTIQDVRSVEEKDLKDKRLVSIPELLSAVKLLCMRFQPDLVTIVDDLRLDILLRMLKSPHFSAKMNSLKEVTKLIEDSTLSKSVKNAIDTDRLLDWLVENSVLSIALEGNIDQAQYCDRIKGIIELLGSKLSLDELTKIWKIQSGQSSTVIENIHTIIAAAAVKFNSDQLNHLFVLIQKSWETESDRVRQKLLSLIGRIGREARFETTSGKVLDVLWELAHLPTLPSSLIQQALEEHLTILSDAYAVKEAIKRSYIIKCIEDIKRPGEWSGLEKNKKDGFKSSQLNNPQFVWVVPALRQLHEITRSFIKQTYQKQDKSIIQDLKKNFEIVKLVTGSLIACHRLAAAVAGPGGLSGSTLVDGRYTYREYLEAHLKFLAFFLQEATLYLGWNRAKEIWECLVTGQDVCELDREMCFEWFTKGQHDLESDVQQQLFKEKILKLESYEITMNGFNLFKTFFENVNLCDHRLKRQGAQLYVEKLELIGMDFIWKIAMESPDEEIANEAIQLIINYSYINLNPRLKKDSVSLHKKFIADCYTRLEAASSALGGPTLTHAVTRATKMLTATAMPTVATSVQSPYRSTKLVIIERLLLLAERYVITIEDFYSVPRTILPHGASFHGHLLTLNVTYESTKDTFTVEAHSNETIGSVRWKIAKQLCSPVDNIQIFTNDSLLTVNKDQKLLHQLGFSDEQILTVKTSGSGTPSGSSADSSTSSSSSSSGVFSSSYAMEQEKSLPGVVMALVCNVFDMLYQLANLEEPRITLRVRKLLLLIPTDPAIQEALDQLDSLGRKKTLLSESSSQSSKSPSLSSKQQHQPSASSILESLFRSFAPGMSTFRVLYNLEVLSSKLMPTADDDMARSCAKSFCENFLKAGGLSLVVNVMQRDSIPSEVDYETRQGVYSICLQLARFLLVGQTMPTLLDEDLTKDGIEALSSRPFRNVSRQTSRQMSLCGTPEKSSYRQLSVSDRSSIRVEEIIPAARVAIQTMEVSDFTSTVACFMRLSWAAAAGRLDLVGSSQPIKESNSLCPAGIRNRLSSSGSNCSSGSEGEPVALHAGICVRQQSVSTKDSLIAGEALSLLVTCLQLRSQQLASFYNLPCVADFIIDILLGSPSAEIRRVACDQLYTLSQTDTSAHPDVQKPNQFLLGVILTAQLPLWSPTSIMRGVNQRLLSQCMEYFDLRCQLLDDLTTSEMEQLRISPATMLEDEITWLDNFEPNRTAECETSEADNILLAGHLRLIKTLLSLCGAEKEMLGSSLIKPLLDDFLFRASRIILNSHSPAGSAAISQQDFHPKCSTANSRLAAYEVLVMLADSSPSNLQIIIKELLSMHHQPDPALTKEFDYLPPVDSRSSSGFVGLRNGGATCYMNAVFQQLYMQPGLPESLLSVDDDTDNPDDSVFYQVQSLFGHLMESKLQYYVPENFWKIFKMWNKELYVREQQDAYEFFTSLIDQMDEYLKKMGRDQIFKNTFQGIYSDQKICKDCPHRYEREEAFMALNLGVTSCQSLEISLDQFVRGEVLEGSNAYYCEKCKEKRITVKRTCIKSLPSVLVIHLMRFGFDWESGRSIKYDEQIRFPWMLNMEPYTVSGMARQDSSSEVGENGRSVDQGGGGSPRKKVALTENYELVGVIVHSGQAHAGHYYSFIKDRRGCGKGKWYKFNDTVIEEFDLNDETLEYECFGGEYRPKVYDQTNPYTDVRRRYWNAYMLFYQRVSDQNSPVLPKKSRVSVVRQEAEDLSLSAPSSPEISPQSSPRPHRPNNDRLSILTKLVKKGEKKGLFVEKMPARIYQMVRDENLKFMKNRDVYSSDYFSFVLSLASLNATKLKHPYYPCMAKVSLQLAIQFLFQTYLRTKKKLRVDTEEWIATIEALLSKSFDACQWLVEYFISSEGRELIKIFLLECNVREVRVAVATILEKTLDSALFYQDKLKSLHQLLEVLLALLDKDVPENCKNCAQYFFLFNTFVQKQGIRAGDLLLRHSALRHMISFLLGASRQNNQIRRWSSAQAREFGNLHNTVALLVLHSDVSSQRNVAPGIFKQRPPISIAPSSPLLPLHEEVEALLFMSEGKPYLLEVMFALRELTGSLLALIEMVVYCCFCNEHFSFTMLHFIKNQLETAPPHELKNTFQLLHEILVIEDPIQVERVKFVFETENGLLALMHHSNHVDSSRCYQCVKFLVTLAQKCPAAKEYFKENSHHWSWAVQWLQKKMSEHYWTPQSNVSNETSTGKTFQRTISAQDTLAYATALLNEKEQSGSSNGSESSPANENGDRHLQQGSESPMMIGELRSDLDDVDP

Cc1ccc(N2CCC(NC(=O)CCl)C2=O)cc1 (centres undefined)
inactive: [1] 0.0818 | [2] 0.141 | [3] 0.0471 | [4] -0.0346
